# Data from ChEMBL document CHEMBL3988442, “University of Dundee, Small-Polar-MMV Screening Library” (2021).
# Molecular target: T1, Aspartate--tRNA(Asp/Asn) ligase (Mycobacterium tuberculosis (strain ATCC 25618 / H37Rv)) (UniProt P9WFW3)
# T1 sequence (whole entry): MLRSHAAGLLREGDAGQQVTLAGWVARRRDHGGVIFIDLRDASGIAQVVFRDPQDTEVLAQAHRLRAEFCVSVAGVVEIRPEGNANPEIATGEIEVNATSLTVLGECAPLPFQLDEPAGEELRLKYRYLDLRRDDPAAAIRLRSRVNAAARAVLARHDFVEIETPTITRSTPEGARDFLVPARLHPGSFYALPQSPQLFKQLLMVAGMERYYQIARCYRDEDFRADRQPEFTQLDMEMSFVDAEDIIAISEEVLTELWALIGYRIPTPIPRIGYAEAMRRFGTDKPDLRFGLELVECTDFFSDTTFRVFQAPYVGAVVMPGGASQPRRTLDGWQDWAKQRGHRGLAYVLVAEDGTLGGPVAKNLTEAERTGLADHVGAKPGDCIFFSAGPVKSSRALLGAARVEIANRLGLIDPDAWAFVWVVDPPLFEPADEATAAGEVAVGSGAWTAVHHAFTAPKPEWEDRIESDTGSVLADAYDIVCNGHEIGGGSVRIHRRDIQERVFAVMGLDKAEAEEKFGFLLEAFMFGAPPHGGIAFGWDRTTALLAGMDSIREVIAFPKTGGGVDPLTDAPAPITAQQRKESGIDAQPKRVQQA
# Experiment: Assay for Asp RNA synthetase-1 from Mycobacterium tuberculosis
# Assay type: functional
# Parameters: scale not given: in the data most compounds retested in dose-response had high values
# Details: 30 µM
row,Structure (SMILES),Percent Effect [%]
1,COc1ccc(-n2cnnc2SCCC#N)cn1,-0.885
2,CCNC(=O)NC(=O)CSC(C)c1c(F)cccc1F (stereo not given),-1.51
3,CCOc1ncccc1CNC(=O)N1CCCC1c1ccncc1 (stereo not given),-0.287
4,O=C(CCNS(=O)(=O)c1ccc2c(c1)CCCC2)NCc1ccoc1,0.701
5,CN(CCO)Cc1nnc(C2CCN(C(=O)c3cccnc3)CC2)n1C,-0.977
6,CSc1cccc(CNC(=O)C2CC(=O)N(CCN(C)C)C2)c1 (stereo not given),2.84
7,O=C(NCCc1cccc(O)c1)NC1CCN(c2ccccc2)C1=O (stereo not given),-2.7
8,CC(C)c1nccn1CCCNC(=O)c1ccc(-c2cncnc2)nc1,-1.78
9,CC(C)c1cccc(CSc2nnc(CN3CCCC3=O)o2)n1,1.44
10,O=C(C1CC(=O)N(C2CCCC2)C1)N1CCN(CCn2cccc2)CC1 (stereo not given),-2.4
11,CCc1nc(CCNC(=O)Nc2ccc(C(=O)NC)cc2C)cs1,-2.88
12,COc1c(CNC2CCc3c(Cl)cccc32)c(C)nn1C (stereo not given),-1.71
13,Cc1nc(C)n(CC2CCCCN2CC(=O)Nc2nncs2)n1 (stereo not given),-3.83
14,Cc1nc(C2CCCN2C(=O)CNS(C)(=O)=O)no1 (stereo not given),0.586
15,CC(C)CN1CCCn2nc(CNC(=O)c3cccnc3O)cc2C1,-2.56
16,Cc1ccc(CNCc2nnc3n2CCCC3C(F)(F)F)o1 (stereo not given),0.425
17,Cc1n[nH]c(C2CN(CC(=O)NCc3ccco3)CCO2)n1 (stereo not given),0.448
18,Cc1ccc(CNCc2nnc3n2CCCC3C(F)(F)F)s1 (stereo not given),4.24
19,COc1ccc(F)c(CN2CCC3(CCC(=O)N(CC(N)=O)C3)CC2)c1,-3.94
20,Cc1ccc(S(=O)(=O)NCCNC(=O)c2ccoc2)cc1F,-4.4

row,Structure (SMILES),Percent Effect [%]
1,Cc1nn(C)c(Cl)c1C1CCCN1c1ncnc2sccc12 (stereo not given),-2.03
2,COc1cccc(-c2noc(-c3ccc(NCC4CC4)nc3)n2)c1OC,-3.57
3,O=C(c1cncc(N2CCC3(CCNCC3)CC2)n1)N1CCCC1,-3.85
4,Cc1noc(C)c1C(=O)N(C)Cc1nc(-c2ccccn2)no1,-3.85
5,CNC(=O)c1cccc(CNC(=O)C2CC(=O)N(CCN(C)C)C2)c1 (stereo not given),-2.01
6,CCC[C@@H]1CN(S(=O)(=O)c2ccc(C)c(F)c2)C[C@H]1N(C)C,0.149
7,Cc1cc(C2CCCN2C(=O)NCc2cccc(F)c2)on1 (stereo not given),-1.23
8,CCn1cc(NC(=O)NC2CCCc3c2cnn3CCO)cn1 (stereo not given),-3.64
9,O=C(CN1CCNCC1)N1CC[C@@H](c2ccc3ccccc3c2)[C@H](O)C1,-0.747
10,Cn1cccc1C1CCCN1C(=O)NCCCn1cccn1 (stereo not given),-1
11,Cc1ccccc1CS(=O)(=O)NCCCN1CCCCC1,-2.17
12,CCCc1nc(N2Cc3cnn(Cc4ccc(F)cc4)c3C2)no1,-0.77
13,CC(=O)c1cn(CC(=O)NC(C(=O)O)C(C)C)c2ccccc12 (stereo not given),-0.402
14,Cc1nn(C)cc1CNC(=O)c1cn(CCC2CCCCN2)nn1 (stereo not given),-2.13
15,Cc1ccc(N2CCCC(N(C)Cc3cc(C)no3)C2)nn1 (stereo not given),-1.94
16,Cc1ccc(C2COCCN2C(=O)c2ccc(CN(C)C)cc2)o1 (stereo not given),-1.28
17,COc1cc(C(=O)N(CCC#N)Cc2ccccn2)cc(OC)c1C,-3.83
18,Cc1cnn(CCNCc2ccc(OCc3csc(C)n3)cc2)c1,-0.126
19,CCc1nsc(NC2CCCn3nc(COC)nc32)n1 (stereo not given),-2.56
20,CSCc1nc(C(C)(C)NC(=O)OC(C)(C)C)no1,-0.954
